Calls of active or inactive are those of the source. Calls come from the whole dose curve; as a rule, active = well fitted curve in the direction sought with a large enough effect in the repeat runs; inconclusive = weak or mixed curves; inactive = flat fitted curve, though single readings scatter.

A short description of this assay: qHTS assay to test for compound auto fluorescence at 590 nm (red) in HEK293 cells (AID 720679). Conditions: red autofluorescence 540/590 nm; series mostly up to 91.3 µM. In outline: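 We plated HEK293 cells in 10% dialyzed FBS medium, let them adhere for 4-5 hr, then added 23 nL compound. Overnight at 37C and 5% CO2 preceded fluorescence measurement at 540/590nm.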
A general note: Quantitative high-throughput screening tests each substance at several concentrations.
For the molecule `O=c1[nH]c(Cl)c(Cl)cc1Cl`, the molecule was classed as inactive.
On to `Oc1cccc(Cl)c1Cl`, for which the outcome was inactive.
For the molecule `CC1(C)[C@H](/C=C2\CCSC2=O)[C@@H]1C(=O)OCc1coc(Cc2ccccc2)c1`, the result was inactive.
The entry for `CCN(CC)C(=S)S` is “inactive”; for `Fc1ccc(C(OCCN2CCN(CCCc3ccccc3)CC2)c2ccc(F)cc2)cc1` it is “inactive”; for `CO/N=C(\C(=O)OC)c1ccccc1CO/N=C(\C)c1cccc(C(F)(F)F)c1` it is “inactive”.
Regarding `CC[C@H](C)[C@H]1O[C@]2(C=C[C@@H]1C)C[C@@H]1C[C@@H](C/C=C(\C)[C@@H](O[C@H]3C[C@H](OC)[C@@H](O[C@H]4C[C@H](OC)[C@@H](NC)[C@H](C)O4)[C@H](C)O3)[C@@H](C)/C=C/C=C3\CO[C@@H]4[C@H](O)C(C)=C[C@@H](C(=O)O1)[C@]34O)O2`, the outcome was inactive.
With `CCC(OC(C)=O)C(CC(C)NC)(c1ccccc1)c1ccccc1` (configuration not stated), the call was inactive.
In the case of `COc1ccc2c3c1O[C@H]1[C@H](O)CC[C@H]4[C@@H](C2)N(C)CC[C@@]341`, the result was inactive.
The entry for `Nc1nc(N)c(N)c(N)n1` is “inactive”.
With `O=[N+]([O-])c1cc(C(F)(F)F)c(Cl)c([N+](=O)[O-])c1Nc1ncc(C(F)(F)F)cc1Cl`, the molecule was classed as inactive.
As for `Brc1cccc(-c2ccccc2)c1`, the outcome was inactive.
For the molecule `S=C=Nc1ccccc1`, the molecule was called inactive.
On to `COP(=O)(OC)Oc1ccc([N+](=O)[O-])cc1`, for which the outcome was inactive.
`Cc1c([N+](=O)[O-])c(C)c([N+](=O)[O-])c(C(C)(C)C)c1[N+](=O)[O-]`: the molecule was classed as inactive.
With `CC1CN1` (configuration not stated), the molecule was called inactive.
The entry for `CC(=O)[O][Sn]([c]1ccccc1)([c]1ccccc1)[c]1ccccc1` is “inactive”.

(Values after PubChem BioAssay (Tox21).)
